# Measurements as given in PubChem BioAssay (NCI).
# Values joined by “and” are separate entries in the source; they are usually repeats but may differ in a detail not shown here. Equal values may be shown once. About 83,000 compounds went through this panel and 20% of them were active in at least one assay; those are over-represented in the sample as a whole.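 Assay: single dose, 48 h. Readout: percent growth (0 = no net growth; negative = cell death). Active: <10.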 Values without a mark were called inactive. Active and inactive are the calls of the source.
# Test system: MDA-MB-468 breast
# Assay: NCI-60 one-dose screen, 48 h (100 = growth as untreated, 0 = no growth, -100 = all killed)
# Settings: 10 µM unless noted
row,SMILES,growth
1,Cc1[nH]c(C(=O)Nc2ccccc2OC2CCN(CCN3CCOCC3)CC2)c(Cl)c1Cl,91.6%
2,CCOC(=O)Nc1nc2ccccc2[nH]1,99.4% and 26.8%
3,N#Cc1nc(-c2ccccc2)oc1S(=O)(=O)N1CCN(c2ccccc2)CC1,98.3%
4,CCOC(=O)c1sc2nc(-c3cccc(O)c3)nc(N3CCOCC3)c2c1C,47.5%
5,COc1cc(-c2nc3cc(Cl)c(Cl)cc3[nH]2)ccc1OCC(=O)N=Nc1c(O)[nH]c2ccc(Cl)cc12,-56.3% (active)
6,Cc1c(C(N)=O)sc2c1c(=O)n(Cc1ccccc1)c1nnc(-c3ccc(Br)cc3)n21,29.8%
7,COc1cc(C(=O)Oc2ccccc2OC(=O)c2cc(OC)c(OC)c(OC)c2)cc(OC)c1OC,105%
8,O=C(/C=C\c1ccco1)/C=C/c1ccco1,102%
9,CCN1C(=O)N(CC)C2SC(N/N=C/c3cccs3)=NC21 (stereo not given),32.4%
10,Nc1nc(=S)c2ncn(C3OC(COC(=O)c4ccc(Cl)cc4)C(OC(=O)c4ccc(Cl)cc4)C3OC(=O)c3ccc(Cl)cc3)c2[nH]1 (stereo not given),23.6%
11,O=C1Nc2ccc(Cl)cc2/C1=N/c1nc(-c2ccc(F)cc2)cs1,27.6%
12,COc1ccc(/C(=C2/O[C@@H]([C@H]3COC(C)(C)O3)[C@H]3OC(C)(C)O[C@@H]23)c2cc(OC)c(OC)c(OC)c2)cc1O,113%
13,Oc1ccccc1-c1nnc(COc2ccc(Cl)cc2Cl)o1,58.7%
14,COC(=O)CCC/C=C\C[C@H]1C=CC(=O)/C1=C/C[C@@H](O)C/C=C\CC(F)(F)F,-6.29% (active)
15,C/C(Cc1ccc(Cl)cc1)=C(/c1ccccc1)c1ccc(OCCN)cc1,97.2%
16,COc1cc(Nc2nc(NCCN)nc3cc[nH]c(=O)c23)cc(OC)c1,3.37% (active)
17,N#C/C(=C\c1ccc(N2CCCCC2)cc1)C(=O)Nc1sc2c(c1C#N)CCC2,119%
18,COc1cc(C(=O)NNC(=O)c2ccccc2O)cc(OC)c1OC,103%
19,CCCCCCCCCCCCOc1ccccc1C=O,91.3%
20,O=S(Cc1ccccc1)/C(=C/NC(=S)Nc1cc(Cl)ccc1Cl)c1ccccc1 (stereo not given),106%
21,O=C(CN1CCN(c2cc3c(cc2F)c(=O)c(C(=O)O)cn3C2CC2)CC1)Nc1ccc(C(=O)/C=C/c2ccc(Cl)cc2)cc1,95.1%
22,CCSc1nc(Nc2ccc(S(=O)(=O)Nc3ccon3)cc2)c(C#N)c(-c2cccc(Br)c2)n1,85.1%
23,C[C@H](NC(=O)c1snnc1C1CC1)c1c(F)cccc1Cl,99.4%
24,CN(C)CCCNc1nc2ccccc2c2c(=O)c3cc(F)ccc3sc12,-6.97% (active)
25,Cc1ccc(NC(=O)NC(=O)CSc2nc3ccccc3nc2C)cc1,19.6%
